From PubChem BioAssay (NCI)
Compounds without any hit were thinned out: in the full panel of roughly 83,000, 20% have a hit.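 A percent growth of 40 corresponds to 60% growth inhibition; 0 means no net growth; -100 means all cells died. Active threshold: below 10.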 The source made the active and inactive calls.

Assays:
Assay in all cases: NCI-60 one-dose screen, 48 h (100 = growth as untreated, 0 = no growth, -100 = all killed)
HCT-15 colon = conditions: 10 µM unless noted
HT29 colon = conditions: 10 µM unless noted
SNB-75 CNS = conditions: 10 µM unless noted
SNB-19 CNS = conditions: 10 µM unless noted
U251 CNS = conditions: 10 µM unless noted
SK-MEL-5 melanoma = conditions: 10 µM unless noted
UACC-62 melanoma = conditions: 10 µM unless noted
LOX IMVI melanoma = conditions: 10 µM
SK-MEL-28 melanoma = conditions: 10 µM unless noted
PC-3 prostate = conditions: 10 µM unless noted

Measured: growth

CCCCNc1ccc(-c2ccc(NCCCC)cc2)cc1
active: SK-MEL-5 melanoma -40.7%
inactive: HCT-15 colon 50.6% | HT29 colon 101% | SNB-75 CNS 83% | SNB-19 CNS 77.3% | U251 CNS 64.2% | UACC-62 melanoma 42.8% | LOX IMVI melanoma 25.9% | SK-MEL-28 melanoma 71.5%

Oc1ccc(CCC2CCNc3ccccc32)cc1 (stereo not given)
inactive: HCT-15 colon 83.2% | HT29 colon 93.7% | SNB-75 CNS 76.6% | SNB-19 CNS 87.2% | U251 CNS 71.5% | SK-MEL-5 melanoma 58% | UACC-62 melanoma 72% | LOX IMVI melanoma 81.1% | SK-MEL-28 melanoma 94.4%

BrCc1cccc(C[P+](c2ccccc2)(c2ccccc2)c2ccccc2)c1
inactive: HCT-15 colon 92.5% | HT29 colon 50.7% | SNB-75 CNS 47.6% | SNB-19 CNS 52.3% | PC-3 prostate 23.2% | SK-MEL-5 melanoma 22.6% | UACC-62 melanoma 54.7% | LOX IMVI melanoma 40.2%

CCCNS(=O)(=O)c1ccc(Cl)cc1
inactive: HCT-15 colon 99.6% | HT29 colon 101% | SNB-75 CNS 93.4% | SNB-19 CNS 104% | U251 CNS 99.3% | SK-MEL-5 melanoma 105% | LOX IMVI melanoma 101% | SK-MEL-28 melanoma 108%

Nc1cccc2cccc(O)c12
inactive: HCT-15 colon 83% | HT29 colon 107% | SNB-75 CNS 78.5% | SNB-19 CNS 98.7% | U251 CNS 70.5% | SK-MEL-5 melanoma 86.9% | UACC-62 melanoma 86.4% | LOX IMVI melanoma 85.1% | SK-MEL-28 melanoma 111%

CCOC(=O)/C(O)=C(\C=N\C(=S)Nc1ccc(Cl)c(Cl)c1)C(=O)OCC
inactive: HCT-15 colon 89.3% | HT29 colon 92.8% | SNB-75 CNS 82% | SNB-19 CNS 104% | U251 CNS 98.2% | SK-MEL-5 melanoma 91.7% | UACC-62 melanoma 88.4% | LOX IMVI melanoma 92.9% | SK-MEL-28 melanoma 109%

Cc1[nH]nc(C(N)=O)c1[N+](=O)[O-]
inactive: HCT-15 colon 95.2% | HT29 colon 108% | SNB-75 CNS 99.6% | SNB-19 CNS 93.2% | U251 CNS 103% | SK-MEL-5 melanoma 91.2% | UACC-62 melanoma 90.3% | LOX IMVI melanoma 97.2% | SK-MEL-28 melanoma 93.2%

CS(=O)CC(=N\O)/C(CS(C)=O)=N\O (stereo not given)
inactive: HCT-15 colon 99% | HT29 colon 99.9% | SNB-75 CNS 96.5% | SNB-19 CNS 101% | U251 CNS 96.5% | SK-MEL-5 melanoma 103% | UACC-62 melanoma 93.8% | SK-MEL-28 melanoma 107%

O=[n+]1ccn([O-])c2ccccc21
inactive: HCT-15 colon 110% | HT29 colon 108% | SNB-75 CNS 92% | SNB-19 CNS 102% | U251 CNS 100% | SK-MEL-5 melanoma 93.2% | LOX IMVI melanoma 97.4% | SK-MEL-28 melanoma 108%

COc1ccc(Br)c2c1C(=O)CC2
inactive: HCT-15 colon 110% | HT29 colon 106% | SNB-75 CNS 99.6% | SNB-19 CNS 108% | PC-3 prostate 96.6% | SK-MEL-5 melanoma 109% | UACC-62 melanoma 90.4% | LOX IMVI melanoma 104%

Cc1ccc2nc(N)nnc2c1
inactive: HCT-15 colon 102% | HT29 colon 112% | SNB-75 CNS 90.5% | SNB-19 CNS 102% | U251 CNS 111% | SK-MEL-5 melanoma 108% | UACC-62 melanoma 105% | LOX IMVI melanoma 100% | SK-MEL-28 melanoma 110%

Cn1c(=O)c2[nH]c(CCCCC(=O)O)nc2n(C)c1=O
inactive: HCT-15 colon 107% | HT29 colon 110% | SNB-75 CNS 95.3% | SNB-19 CNS 114% | U251 CNS 106% | SK-MEL-5 melanoma 108% | UACC-62 melanoma 102% | LOX IMVI melanoma 99.4% | SK-MEL-28 melanoma 118%

CC(C)C1CCC(C)C(O)C1 (stereo not given)
inactive: HCT-15 colon 107% | HT29 colon 105% | SNB-75 CNS 91.1% | SNB-19 CNS 99.6% | PC-3 prostate 89% | SK-MEL-5 melanoma 105% | LOX IMVI melanoma 99.6% | SK-MEL-28 melanoma 110%

CC(=O)OCC1CCC(COC(C)=O)CC1 (stereo not given)
inactive: HCT-15 colon 95% | HT29 colon 68.6% | SNB-75 CNS 87.4% | SNB-19 CNS 109% | PC-3 prostate 111% | SK-MEL-5 melanoma 103% | UACC-62 melanoma 97.7% | LOX IMVI melanoma 94% | SK-MEL-28 melanoma 102%

O=C(O)Cc1cccc2ccccc12
inactive: HCT-15 colon 102% | HT29 colon 105% | SNB-75 CNS 82.2% | SNB-19 CNS 116% | PC-3 prostate 106% | SK-MEL-5 melanoma 118% | UACC-62 melanoma 110% | LOX IMVI melanoma 97% | SK-MEL-28 melanoma 121%

CCOC(=O)c1ccc(C(C)(C)C)cc1
inactive: HCT-15 colon 111% | HT29 colon 109% | SNB-75 CNS 102% | SNB-19 CNS 112% | PC-3 prostate 105% | SK-MEL-5 melanoma 105% | UACC-62 melanoma 106% | LOX IMVI melanoma 99.8% | SK-MEL-28 melanoma 109%

C[n+]1cc2cc3c(cc2c2ccccc21)OCO3
inactive: HCT-15 colon 97.2% | HT29 colon 63% | SNB-75 CNS 22.5% | SNB-19 CNS 16.1% | PC-3 prostate 51.6% | SK-MEL-5 melanoma 43.1% | UACC-62 melanoma 72.7% | LOX IMVI melanoma 63.2% | SK-MEL-28 melanoma 45.6%

C=CC1=NC(C)(C)CC(C)O1 (stereo not given)
inactive: HCT-15 colon 98.9% | HT29 colon 106% | SNB-75 CNS 72% | SNB-19 CNS 99.5% | PC-3 prostate 102% | SK-MEL-5 melanoma 105% | UACC-62 melanoma 100% | LOX IMVI melanoma 98.4% | SK-MEL-28 melanoma 96.6%

C=CCC(OC(C)=O)c1ccc(OC)c(OC)c1 (stereo not given)
inactive: HCT-15 colon 104% | HT29 colon 107% | SNB-75 CNS 98.8% | SNB-19 CNS 109% | SK-MEL-5 melanoma 119% | UACC-62 melanoma 107% | LOX IMVI melanoma 107% | SK-MEL-28 melanoma 132%

OCCc1ccc(Cl)cc1
inactive: HCT-15 colon 102% | HT29 colon 99.9% | SNB-75 CNS 86.5% | SNB-19 CNS 96.5% | PC-3 prostate 95.5% | SK-MEL-5 melanoma 103% | LOX IMVI melanoma 100% | SK-MEL-28 melanoma 108%

OC(CCN1CCCCC1)(c1ccccc1)c1ccccc1
inactive: HCT-15 colon 104% | HT29 colon 96.1% | SNB-75 CNS 85.8% | SNB-19 CNS 110% | PC-3 prostate 96% | UACC-62 melanoma 106% | LOX IMVI melanoma 97.2% | SK-MEL-28 melanoma 112%

CCCCOC(=O)c1ccccc1O
inactive: HCT-15 colon 104% | HT29 colon 111% | SNB-75 CNS 85.9% | SNB-19 CNS 102% | PC-3 prostate 101% | SK-MEL-5 melanoma 104% | LOX IMVI melanoma 100% | SK-MEL-28 melanoma 113%

CCC(=O)C1C(=O)c2ccccc2C1=O
inactive: HCT-15 colon 113% | HT29 colon 100% | SNB-75 CNS 83.1% | SNB-19 CNS 109% | PC-3 prostate 92.2% | SK-MEL-5 melanoma 110% | UACC-62 melanoma 104% | LOX IMVI melanoma 98.1% | SK-MEL-28 melanoma 120%

Cc1onc(-c2c(F)cccc2Cl)c1-c1ncc(-c2ccc(Br)cc2)o1
inactive: HT29 colon 24.9% | SNB-75 CNS 65.8% | SNB-19 CNS 42.9% | U251 CNS 39.6% | PC-3 prostate 41% | SK-MEL-5 melanoma 10.8% | UACC-62 melanoma 34%

CC(=O)N=c1ccc2nc3c(cc(N)c4ccccc43)oc-2c1
inactive: SNB-75 CNS 34%
active: HCT-15 colon -75.5% | HT29 colon 1.15% | SNB-19 CNS -11.1% | PC-3 prostate 2.46% | UACC-62 melanoma -61.2% | LOX IMVI melanoma -74.3% | SK-MEL-28 melanoma -2.3%

C1=NCCc2ccccc21
inactive: HCT-15 colon 107% | HT29 colon 117% | SNB-75 CNS 76.4% | SNB-19 CNS 109% | PC-3 prostate 87.7% | SK-MEL-5 melanoma 95.3% | UACC-62 melanoma 114% | LOX IMVI melanoma 100% | SK-MEL-28 melanoma 110%

S=C(NCc1ccccc1)N1CCC(CCCC2CCN(C(=S)NCc3ccccc3)CC2)CC1
inactive: HCT-15 colon 99.8% | HT29 colon 95.9% | SNB-75 CNS 101% | SNB-19 CNS 94.5% | PC-3 prostate 89.5% | SK-MEL-5 melanoma 58.8% | UACC-62 melanoma 79.1% | SK-MEL-28 melanoma 119%

CN(C)Cc1ccccn1
inactive: HCT-15 colon 105% | HT29 colon 97.4% | SNB-75 CNS 95.7% | SNB-19 CNS 103% | PC-3 prostate 90.3% | SK-MEL-5 melanoma 101% | UACC-62 melanoma 97.8% | LOX IMVI melanoma 96.3% | SK-MEL-28 melanoma 102%

CCCCCCCCCCCCSC1=C(Cl)C(=O)C(OC)=C(OC)C1=O
inactive: HCT-15 colon 25.6% | HT29 colon 27.8% | SNB-75 CNS 44.9% | SNB-19 CNS 71.8% | PC-3 prostate 23.1% | UACC-62 melanoma 45.4% | LOX IMVI melanoma 11.7% | SK-MEL-28 melanoma 105%
active: SK-MEL-5 melanoma -37.6%

NC(=O)c1cc2c3ccccc3ccn2c1-c1ccccc1
inactive: SNB-75 CNS 59.9% | UACC-62 melanoma 31.7% | LOX IMVI melanoma 20%
active: HCT-15 colon 4.13% | HT29 colon 7.35% | SK-MEL-5 melanoma -34.2%

CC(=O)NCNC(C)=O
inactive: HCT-15 colon 101% | HT29 colon 111% | SNB-75 CNS 92.4% | SNB-19 CNS 107% | PC-3 prostate 88.9% | SK-MEL-5 melanoma 102% | UACC-62 melanoma 112% | LOX IMVI melanoma 113% | SK-MEL-28 melanoma 107%

COc1ccc(C2CC(c3ccccc3)=Nc3ccccc3S2)cc1 (stereo not given)
inactive: HCT-15 colon 98.3% | HT29 colon 92.8% | SNB-75 CNS 80.7% | SNB-19 CNS 93.8% | PC-3 prostate 82.7% | SK-MEL-5 melanoma 94.2% | UACC-62 melanoma 97.9% | LOX IMVI melanoma 95% | SK-MEL-28 melanoma 98.4%

CN(C)c1ccc2c(N(C)C)cc(N(C)C)nc2c1
inactive: HCT-15 colon 92% | HT29 colon 34.4% | SNB-75 CNS 92.5% | SNB-19 CNS 84.5% | PC-3 prostate 72.6% | UACC-62 melanoma 81.9% | LOX IMVI melanoma 87.7%

COc1nc(Nc2cccc(C(F)(F)F)c2)nc(OC)n1
inactive: HCT-15 colon 103% | HT29 colon 96.1% | SNB-75 CNS 84.3% | SNB-19 CNS 101% | PC-3 prostate 98.7% | SK-MEL-5 melanoma 94% | UACC-62 melanoma 103% | LOX IMVI melanoma 107% | SK-MEL-28 melanoma 109%

Nc1ncnc2c1ncn2C1OC(CO)C2OC21 (stereo not given)
inactive: HT29 colon 101% | SNB-75 CNS 106% | SNB-19 CNS 118% | U251 CNS 95.7% | PC-3 prostate 95.8% | SK-MEL-5 melanoma 101% | UACC-62 melanoma 100% | LOX IMVI melanoma 99.2%
